Assay outcomes (PubChem BioAssay)
Hits are enriched below; roughly 1.6% of the tested compounds scored in any of these assays.
KCNQ2 inh = KCNQ2 (rat) channel inhibition | CHO-K1 KCNQ2, FluxOR thallium flux, 20 min; active compounds read low | hit rate 1.1% among 310,000 | O88943 | B-score at 10 µM;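 active means fluorescence ratio B-score at most minus 3 library SDs, with starting brightness B-score within 2 library SDs, cut at about -5.5 in these data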
Target sequence (O88943 whole entry, looked up): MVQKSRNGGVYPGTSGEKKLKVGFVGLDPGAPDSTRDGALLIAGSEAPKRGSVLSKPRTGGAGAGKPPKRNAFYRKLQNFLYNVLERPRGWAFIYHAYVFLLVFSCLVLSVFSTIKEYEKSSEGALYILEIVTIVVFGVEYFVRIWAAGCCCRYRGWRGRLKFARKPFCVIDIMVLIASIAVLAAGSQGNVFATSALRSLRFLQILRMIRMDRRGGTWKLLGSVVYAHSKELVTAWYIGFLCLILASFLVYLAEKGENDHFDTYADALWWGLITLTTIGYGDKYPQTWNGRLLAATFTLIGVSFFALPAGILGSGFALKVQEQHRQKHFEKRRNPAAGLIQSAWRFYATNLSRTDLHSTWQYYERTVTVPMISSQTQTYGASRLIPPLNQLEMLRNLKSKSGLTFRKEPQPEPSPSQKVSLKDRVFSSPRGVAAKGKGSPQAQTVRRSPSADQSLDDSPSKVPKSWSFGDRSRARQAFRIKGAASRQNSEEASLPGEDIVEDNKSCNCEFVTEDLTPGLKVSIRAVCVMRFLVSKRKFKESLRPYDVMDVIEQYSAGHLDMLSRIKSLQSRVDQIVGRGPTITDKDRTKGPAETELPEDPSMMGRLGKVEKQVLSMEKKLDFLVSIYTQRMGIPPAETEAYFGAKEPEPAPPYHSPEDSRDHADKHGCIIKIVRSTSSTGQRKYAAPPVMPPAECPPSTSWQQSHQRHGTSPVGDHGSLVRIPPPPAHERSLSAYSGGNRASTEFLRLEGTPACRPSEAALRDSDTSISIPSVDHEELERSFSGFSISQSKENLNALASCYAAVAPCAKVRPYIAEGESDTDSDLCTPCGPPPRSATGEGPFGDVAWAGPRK
KCNQ2 pot = potentiators of rat KCNQ2 potassium channel | CHO-K1 KCNQ2, FluxOR thallium flux fluorescence; active compounds read high | B-score at 10 µM | hit rate 0.54% among 310,000 | AID 2239;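 active means fluorescence ratio B-score at least 3 SD of library B-scores, with initial fluorescence B-score within 3 of them, cut at about 5.3 in these data; same plate scores as AID 2156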;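 further: B-score of peak minus minimum over baseline fluorescence ratio after K+ and Tl+ stimulus; positive B-score means potentiation of KCNQ2 with more thallium influx and brighter signal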
Large screens that a line does not name were inactive.

CCOC(=O)CSc1nc2ccccc2c(=O)n1C1CCCC1	KCNQ2 inh -5.8
COc1ccc(-c2cc(C(=O)Nc3ccc(C(N)=O)cc3)c3ccccc3n2)cc1OC	none (no result: KCNQ2 pot)
CC(C)(C#CCN1CCCCC1)OCCOC(c1ccccc1)c1ccccc1	KCNQ2 inh -6.1
c1ccc(Oc2cccc(OCCCCSc3ncccn3)c2)cc1	KCNQ2 inh -6.2
COc1ccccc1N1CCN(c2ccc3cc(S(=O)(=O)N4CCCCC4)ccc3n2)CC1	KCNQ2 inh -5.6
Cc1cccc(-n2nc3c(c2NC(=O)CCCl)CSC3)c1	none (no result: KCNQ2 pot)
CCOC(=O)[C@H]1[C@H]2COc3cc(OC)ccc3[C@@H]2N2C(=O)N(c3cccc(Cl)c3)C(=O)[C@@]12C	none (no result: KCNQ2 pot)
CCOc1ccccc1NC(=O)C1CCCN(S(=O)(=O)c2ccc(-n3cnnn3)cc2)C1 (stereo not drawn)	none
Cc1cccc(N2CCN(C(=O)CCC(=O)N3CC(C)Oc4ccccc43)CC2)c1C (stereo not drawn)	KCNQ2 inh -5.9
CCN(CC)c1ccc(NC(=O)C2CCCC2)cc1	none
O=C(NC12CC3CC(CC(C3)C1)C2)c1ccccc1	none (no result: KCNQ2 pot)
COc1ccc(C(=O)COC(=O)[C@H](C)Nc2ccc(C(F)(F)F)cc2[N+](=O)[O-])cc1	none
COc1ccccc1C1CCN(C(=O)c2ccc(C(C)(C)C)cc2)CC1	KCNQ2 inh -6.5
CCn1c(SCc2cccc(C)c2)nnc1-c1ccc(C)cc1	KCNQ2 inh -5.98
CC(C)N(C(=O)COc1ccc(Br)cc1Cl)C(C)C	KCNQ2 inh -5.7
Cc1c(NC(=S)NC(=O)c2ccc(Br)o2)c(=O)n(-c2ccccc2)n1C	none (no result: KCNQ2 pot)
Cc1ccc(C)c(OCC(=O)Nc2cc(NC(=O)COc3cc(C)ccc3C)cc(C(=O)O)c2)c1	none
CC(CCc1ccccc1)NC(=O)C(=O)Nc1ccccc1 (stereo not drawn)	none
CC(C)[C@H](NC(=O)N1CCn2c1nc1ccccc12)C(=O)NCc1ccc(F)cc1	none (no result: KCNQ2 pot)
CNC(=O)c1sc(N2N=C3/C(=C/c4ccccc4)CCCC3C2c2ccccc2)nc1C (stereo not drawn)	KCNQ2 inh -6.1
Cc1ccc(-c2csc3nc[nH]c(=S)c23)cc1C	KCNQ2 pot 10
CSc1nc(NS(=O)(=O)c2ccc(F)cc2F)nn1C	none (no result: KCNQ2 pot)
CCn1nnnc1SCC(=O)c1cc(OC)ccc1OC	none
COc1ccc(C2CC(c3ccccc3)=NN2C(=O)c2ccc(F)cc2)cc1 (stereo not drawn)	none
CN(Cc1ccccc1)C(=O)NC1CCCCC1	none (no result: KCNQ2 pot)
O=c1c2ccccc2nc(SCc2nnc(-c3ccccc3Br)o2)n1-c1ccccc1	none (no result: KCNQ2 pot)
Cc1ccc(-c2cc(C(=O)Nc3c(C)n(C)n(-c4ccccc4)c3=O)[nH]n2)c(O)c1C	none
COc1ccc(C2NC3=C(CCCC3)C(C#N)(C#N)C2(C#N)C#N)cc1 (stereo not drawn)	KCNQ2 inh -5.79
C/C(Cn1nc([N+](=O)[O-])cc1C)=N\NC(=O)COc1ccc(Cl)cc1Cl	none
CC(C)Oc1ccc(C(=O)NC2CCCCC2)cc1	none (no result: KCNQ2 pot)
Cc1nn2c(N3CCN(C)CC3)cc(C(C)(C)C)nc2c1-c1ccccc1	none (no result: KCNQ2 pot)
CCOC(=O)c1ccc(NC(=O)CSc2nncn2-c2cccnc2)cc1	none (no result: KCNQ2 pot)
COc1ccccc1C(=O)NCCOc1ccc(C(C)(C)C)cc1	KCNQ2 inh -5.8
CN1CC2=Cc3ccccc3OC23Oc2ccccc2C=C3C1	none (no result: KCNQ2 pot)
CCOC(=O)N1CCN(c2nc(N(c3ccccc3)c3ccccc3)nc(-n3ccnc3)n2)CC1	KCNQ2 inh -5.98
CCN(Cc1ccccc1)C(c1ccc(Cl)cc1)c1nnnn1C(C)(C)C (stereo not drawn)	none (no result: KCNQ2 pot)
O=C(/C(=C\c1ccccc1)c1nc2ccccc2[nH]1)c1ccc(Cl)cc1	none
COc1ccccc1CN1CC(C(=O)N(C)Cc2ccc(C)o2)CCC1=O (stereo not drawn)	none
Cc1cccc(C)c1OCC(=O)Nc1ccccc1C(F)(F)F	KCNQ2 inh -7.01
N#Cc1c(/N=C/c2cccs2)sc2c1CCCCC2	KCNQ2 inh -6.13
CCC(=O)Nc1c(C)cc(C)cc1Cl	none
CC(C)(C)NC(=O)c1nn(Cc2ccccc2)c(=O)c2ccccc12	none
O=C(c1cc(Cl)ccc1Cl)N1CCN(c2ccccn2)CC1	none (no result: KCNQ2 pot)
CC1CCN(C(=O)c2ccccc2SCC(=O)NCC2CCCCC2)CC1	KCNQ2 inh -6
O=c1cc[nH]c2c1ccc1cccnc12	none (no result: KCNQ2 pot)
CCOc1ccccc1Oc1c(C)oc2cc(OC(=O)c3ccco3)ccc2c1=O	none (no result: KCNQ2 pot)
CN(Cc1cn(C)nc1-c1ccccc1F)CC1CCCCO1 (stereo not drawn)	none (no result: KCNQ2 pot)
CN1CCN(NC(=O)c2cc(-c3ccc(Br)s3)nc3ccccc23)CC1	KCNQ2 inh -5.69
C=C(C)c1ccc(C(C)(C)NC(=O)NCc2ccco2)cc1	none
CC(=O)Nc1ccc(S(=O)(=O)Nc2ccccc2N2CCOCC2)cc1Cl	none (no result: KCNQ2 pot)
O=C(NCc1cccnc1)c1ccccc1[N+](=O)[O-]	none
COc1ccc(C2NC3=C(CCC3)C3(C#N)C4(N=C(N)C23C#N)OCCO4)cc1 (stereo not drawn)	none (no result: KCNQ2 pot)
O=C(NC(=S)NCCc1ccc(Cl)cc1)c1ccco1	none
Cc1cccc(-c2nnc(SCC(=O)c3ccc(O)cc3O)n2C)c1	none
Cc1ccc(CNC(=O)CCS(=O)(=O)c2ccc(Cl)cc2)cc1	none (no result: KCNQ2 pot)
CCOC(=O)c1c(NC(=S)NCCc2ccccc2)sc2c1CC(C(C)C)OC2 (stereo not drawn)	KCNQ2 pot 7.5
O=C1/C(=C\c2ccc3ccccc3c2)CCCc2ccccc21	KCNQ2 inh -6.51
COC(CNS(=O)(=O)c1cc2c3c(c1)CCN3C(=O)CC2)OC	none (no result: KCNQ2 pot)
CS(=O)(=O)c1ccc(C(=O)N(CCc2ccccc2)Cc2ccccc2)cc1	none (no result: KCNQ2 pot)
CCN1CCN(CCNC(=O)c2ccc3c(c2)N(Cc2ccc(F)cc2)C(=O)/C(=C/c2ccccc2)S3)CC1	KCNQ2 inh -6.5
CCOC(=O)C1(c2ccccc2)NC(c2ccccc2C)C2C(=O)N(c3ccc4c(c3)OCO4)C(=O)C21 (stereo not drawn)	KCNQ2 inh -7
Cc1ccccc1COC(=O)CCC1=NS(=O)(=O)c2ccccc2N1	none
CC1(C)CC(=O)C(C2=NC3(CCCCCC3)Cc3ccccc32)=C(O)C1	KCNQ2 inh -5.8
Cc1cccc(C)c1-n1c(C)cc(/C=N\NC(=O)CC(=O)NC2CCCCC2)c1C	KCNQ2 pot 8.4
Cc1c(CCOC(=O)C23CC4(C)CC(C)(CC(C)(C4)C2)C3)sc[n+]1CC(=O)c1ccccc1	none (no result: KCNQ2 pot)
O=C(COc1ncnc2c(Cl)cc(Cl)cc12)Nc1cc([N+](=O)[O-])ccc1Cl	none (no result: KCNQ2 pot)
Cc1c(NC(=O)COC(=O)c2cc(-c3cccc4ccccc34)nc3ccccc23)c(=O)n(-c2ccccc2)n1C	none (no result: KCNQ2 pot)
CC(/C=C1\SC(=S)N(NC(=O)c2ccncc2)C1=O)=C\c1ccccc1	none
Nc1nc(SCC(=O)Nc2cccc(Oc3ccccc3)c2)n[nH]1	KCNQ2 pot 6.4
CC1=CC(C)(C)N2C(=O)C3(NCCc4c3[nH]c3ccccc43)c3cc(C)cc1c32 (stereo not drawn)	none (no result: KCNQ2 pot)
CC(C)C[C@H]1CNC(=O)C(=O)N1C[C@H](C)NC(=O)Cc1ccccc1	none
O=C(O)c1cccc(NC(=S)NC(=O)C(c2ccccc2)c2ccccc2)c1	none
Cc1ccc(Cl)cc1N1CCN(Cc2cc3c(cc2O)CCC3)CC1	KCNQ2 inh -5.97
